Reference: PubChem BioAssay AID2253 (Southern Research Specialized Biocontainment Screening …, 2010)
Hit rate of the full screen: of about 2,200 compounds, about 1,300 (59%) were called active. The set was probably picked from earlier hits. Not all results are given here. Potency and affinity values are given separately. A number with no mark means an inactive call. How the calls were made is not given here.

assay: human monocytic cell viability reduction – S. typhimurium screen hits, cytotoxicity control for Salmonella PhoP regulon inhibitors, dose response (AID 2253); settings: THP-1 viability, CellTiter-Glo luminescence, 72 h; series mostly up to 50 µM; viability: at the top concentration

SMILES	viability
O=C1c2ccccc2C(=O)N1CCCc1nc(-c2ccccn2)no1	114%
O=C1c2ccccc2C(=O)N1Cc1nc(-c2ccccn2)no1	101%
CCOc1cc(CNn2cnnc2)ccc1OCC(=O)NC1CCCCC1	105%
Cc1ccccc1OCC(=O)N/N=C/c1ccco1	91.9%
O=C(COC(=O)/C=C/c1ccco1)Nc1cccc([N+](=O)[O-])c1	94.9%
CCOC(=O)/C=C1\SCC(=O)N1CC(=O)NC1CCCCC1	91.7%
CCn1c(Cc2ccccc2)nnc1SCC(=O)Nc1ccc(S(N)(=O)=O)cc1	89.3%
Cc1cc(C)c(NC(=O)COc2ccccc2C(=O)Nc2ccc3c(c2)oc2ccccc23)c(C)c1	96.5%
N/C(=N\OC(=O)COc1ccc(Cl)cc1)c1cccnc1	94.1%
c1ccc(CCNc2nc3ccccc3s2)cc1	85.5%
Cc1ccc(C(=O)Oc2ccc(C(=O)COC(=O)c3cnccn3)cc2)cc1	84.2%
COc1ccc(/C=C/C(=O)NCCc2nc3ccccc3[nH]2)cc1	92.5%
Nc1nnc(SCc2ccc(F)cc2Cl)s1	85.2%
O=C(CSc1nnc(-c2cccnc2)o1)OC1CCCCC1	85.3%
C/C(=N/NC(=O)Cc1cccn1C)c1ccccc1	83.9%
Cc1oc(CC(C)C)c(CN)c1C(=O)O	91%
CCOc1ccccc1Nc1nc2ccccc2n2cnnc12	102%
CCCn1c(N)nc2ccccc21	92.3%
Cn1c(-c2ccc(N)cc2)nc2ccccc21	80.5%
CCCNC(=O)CN(C1CCCCC1)S(C)(=O)=O	101%
COc1cc([N+](=O)[O-])ccc1NC(=O)CN(C)C	90.2%
O=C(CSc1n[nH]c(=O)[nH]c1=O)N/N=C/c1ccccc1	99.9%
CC1CCc2cc(F)cc3c(=O)c(C(=O)O)cn1c23 (stereo not drawn)	95.9%
CCN1C(=O)N/C(=C/c2ccc(Sc3ccc(C)cc3)o2)C1=O	88.3%
O=C(Nc1cccnc1)c1cc(F)cc(F)c1	83.5%
COc1nccnc1NS(=O)(=O)c1ccc(NC(=S)NC(=O)c2cccnc2)cc1	83.2%

SMILES	viability
COc1nsnc1NS(=O)(=O)c1ccc(NC(=S)NC(=O)c2cccnc2)cc1	82.1% [at 25 µM]
Cc1cccc(C(=O)NC(=S)Nc2ccc(N3CCOCC3)cc2)c1	80.9%
COC(=O)Cc1ccc(NC(=S)N2CCN(c3ccc(F)cc3)CC2)cc1	103%
O=C(Nc1ccccc1)Oc1ccc[nH]c1=O	95.3%
CCCOc1ccc(C(=O)N2CCCC2C(=O)O)cc1 (stereo not drawn)	102%
O=C(Nc1ccccn1)NC1CCCCC1	88.2%
CC(C)Nc1cc(C(F)(F)F)nc(-c2ccccn2)n1	84.2%
COc1ccccc1NCCC(=O)OCC(=O)NC1CCCCCC1	100%
O=C(Nc1ccsc1C(=O)NC1CCCCC1)c1ccccc1	84.2%
C/C(=N\NC(=O)c1ccccc1)c1ccc2c(c1)OCO2	83.2%
O=S(=O)(c1ccc(NC(=S)Nc2ccc3c(c2)OCO3)cc1)N1CCOCC1	82.4%
O=C(Nc1nccs1)c1cc(-c2ccco2)nc2ccccc12	98.7%
COc1ccc(-c2cc(C(=O)Nc3ccc(S(=O)(=O)Nc4ncccn4)cc3)c3ccccc3n2)cc1	81.1%
N#CCCN(C(=O)CN1C(=O)NC2(CCCC2)C1=O)c1ccccc1F	92.2%
c1ccc(CSc2nnc(-c3ccncc3)o2)cc1	97.8%
O=C(CSc1nnc(Cc2ccccc2)o1)NCCc1ccccc1	98.5%
O=C(NCCc1ccccc1)c1ccc2nc(-c3ccco3)c(-c3ccco3)nc2c1	87.4%
CCn1cc(C(=O)O)c(=O)c2cc(F)c(N3CCN(C(=S)NC(=O)c4cccc(F)c4)CC3)cc21	101%
Cc1ccc(C(=O)c2ccccc2C(=O)O)c(O)c1	93.6%
Cc1cc(C)cc(-n2c(C)cc(C=C(C#N)C#N)c2C)c1	108%
CCN(c1ccc(OCC(=O)OCC(=O)Nc2ccc(F)c(F)c2F)cc1)S(=O)(=O)c1ccccc1	93.2%
NC1CCN(c2nc3c(cc2F)c(=O)c(C(=O)O)cn3-c2ccc(F)cc2F)C1 (stereo not drawn)	96.4%
CCOC(=O)C1=C(C)NC(=S)NC1c1ccc(OC(=O)c2ccco2)cc1 (stereo not drawn)	80.1%
CCNC(=O)NC1(C(=O)Nc2ccc3c(c2)OCCO3)CCCCC1	102%
O=C(Nc1nc2ccc(SC(F)F)cc2s1)c1ccc2c(c1)S(=O)(=O)c1ccccc1C2=O	92%
Cc1nn(C)c(C)c1S(=O)(=O)N1CCC(C(=O)NC2CCCCC2)CC1	87.9%

SMILES	viability
Cc1cccc(N2CCN(CC(=O)Nc3nccs3)CC2)c1C	94.7% [at 25 µM]
O=c1cc(Cc2ccccc2)[nH]c(=S)[nH]1	89.9%
CC1CCc2c(N3CCC(O)CC3)c(F)cc3c(=O)c(C(=O)O)cn1c23 (stereo not drawn)	81.6%
CC1(C)CC(=O)C=C(Nc2ccc(Br)cn2)C1	91.2%
Cc1nn(CCOc2ccccc2)c(=O)n1-c1ccc(F)cc1	101%
CCCn1c(/N=C/c2ccc3c(c2)OCO3)nc2ccccc21	102%
CCCn1c(NCCO)nc2ccccc21	96.2%
CC(Cl)C(=O)NNc1cccc(Cl)n1 (stereo not drawn)	90.3%
S=c1nc(C2CCCCC2)[nH][nH]1	96.5%
Cc1cc(C)n2c(SCC(=O)NCc3ccco3)nnc2n1	110%
COc1ccc(C(=O)C(CO)Oc2ccccc2OC)cc1OC (stereo not drawn)	88.4%
CCS(=O)(=O)Nc1cc(C(=O)OC)ccc1C(=O)OC	94.7%
CCCCOC(=O)CSc1nc2c(c(=O)[nH]c(=O)n2C)n1C/C=C(\C)Cl	95%
Cc1ccc(NC(=O)c2ccccc2)s1	95.6%
Cc1cc(C(=O)NCc2cccs2)cs1	88.3%
Brc1cccc(CNCc2cccs2)c1	101%
CCN(CC)Cc1c[nH]c2c(C(=O)OC)cccc12	85.1%
COCCn1c(-c2ccccc2F)n[nH]c1=S	105%
CN1CCCC(OC(=O)c2ccc3c(c2)OCCO3)C1 (stereo not drawn)	88.2%
O=C(CCN1CCCCC1)NCC1OCCc2ccccc21 (stereo not drawn)	98.8%
O=C(CCNS(=O)(=O)c1cccc2nsnc12)Nc1ccc2c(c1)OCCO2	96.2%
S=c1[nH]nc(Cc2cccc3ccccc23)o1	104%
c1coc(CNc2c3c(nc4ncnn24)CCCC3)c1	95.3%
CCOc1ccc(/C=N/O)cc1	93%
CCN1CCN(C(=O)c2ccc(COc3ccc(Cl)cc3)o2)CC1	90%
CCOc1ccc(CCNC(=O)c2cc3sc(Cl)cc3n2C)cc1OCC	82.6%
